PMC7862700, “An all-to-all approach to the identification of sequence-specific readers for epigenetic DNA modifications on cytosine”

Legend:
Assay in all cases: DAPPL (digital affinity profiling via proximity ligation, sequencing); 10 mM Tris-HCl pH 7.5, 50 mM NaCl, 1 mM DTT, 4% glycerol, room temperature, 30 min; GST-TFs on glutathione beads, 16-mer random dsDNA library, 0.1% formaldehyde crosslink after washing; high values mean tight binding
Details in all cases: protein: recombinant; tags: N-terminal GST; dsDNA, one strand shown
[1] = biological target: T1, FLI1 (Homo sapiens, UniProt Q01543 1-452)
T1 sequence: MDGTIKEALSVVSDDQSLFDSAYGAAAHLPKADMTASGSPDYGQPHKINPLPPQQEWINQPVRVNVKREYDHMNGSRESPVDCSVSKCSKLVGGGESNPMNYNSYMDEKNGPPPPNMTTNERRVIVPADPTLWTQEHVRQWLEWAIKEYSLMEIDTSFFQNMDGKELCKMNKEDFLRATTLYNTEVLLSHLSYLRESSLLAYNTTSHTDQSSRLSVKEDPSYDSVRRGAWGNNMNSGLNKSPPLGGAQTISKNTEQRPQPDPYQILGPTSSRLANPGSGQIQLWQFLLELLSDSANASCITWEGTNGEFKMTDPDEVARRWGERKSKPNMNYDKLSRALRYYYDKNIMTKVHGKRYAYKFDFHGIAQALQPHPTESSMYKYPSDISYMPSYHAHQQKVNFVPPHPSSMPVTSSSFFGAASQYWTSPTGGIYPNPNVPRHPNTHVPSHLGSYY
How it was run: (§1)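 Human transcription factors were made in yeast as GST fusions, captured on glutathione beads and barcoded with DNA. With a tag-only sample included, the pool was incubated with 200 nmole of a random double-stranded 16-mer DNA library in Tris/NaCl/DTT/glycerol buffer at room temperature for 30 min, then crosslinked with 0.1% formaldehyde after washing, ligated by proximity, amplified and sequenced. For binding signal, each hexamer's read frequency for a factor is divided by its frequency for the tag-only sample.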

[2] = biological target: T2, GABPA (Homo sapiens, UniProt Q06546 1-454)
T2 sequence: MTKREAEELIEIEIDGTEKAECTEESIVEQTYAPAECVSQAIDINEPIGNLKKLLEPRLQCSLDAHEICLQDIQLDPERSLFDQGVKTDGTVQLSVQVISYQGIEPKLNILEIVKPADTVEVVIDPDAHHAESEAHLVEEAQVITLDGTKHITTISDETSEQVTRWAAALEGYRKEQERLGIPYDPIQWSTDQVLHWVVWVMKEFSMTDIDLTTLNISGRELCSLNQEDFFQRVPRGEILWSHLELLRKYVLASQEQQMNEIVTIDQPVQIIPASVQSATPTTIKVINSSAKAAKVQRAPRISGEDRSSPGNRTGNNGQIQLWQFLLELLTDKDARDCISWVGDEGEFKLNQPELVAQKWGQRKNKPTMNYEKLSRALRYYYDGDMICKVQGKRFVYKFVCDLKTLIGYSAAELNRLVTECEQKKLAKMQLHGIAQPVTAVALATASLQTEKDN
How it was run: as §1

[3] = biological target: T3, EHF (Homo sapiens, UniProt Q9NZC4 1-300)
T3 sequence: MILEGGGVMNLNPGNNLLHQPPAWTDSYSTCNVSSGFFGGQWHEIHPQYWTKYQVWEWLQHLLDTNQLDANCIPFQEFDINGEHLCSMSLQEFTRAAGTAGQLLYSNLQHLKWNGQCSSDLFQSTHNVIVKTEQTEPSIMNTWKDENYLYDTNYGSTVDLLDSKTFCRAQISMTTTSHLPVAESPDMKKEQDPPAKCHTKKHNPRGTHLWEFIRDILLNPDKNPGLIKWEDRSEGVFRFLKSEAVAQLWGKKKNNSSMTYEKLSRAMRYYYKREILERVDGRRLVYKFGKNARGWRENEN
How it was run: as §1

[4] = biological target: T4, ELK3 (Homo sapiens, UniProt P41970 1-407)
T4 sequence: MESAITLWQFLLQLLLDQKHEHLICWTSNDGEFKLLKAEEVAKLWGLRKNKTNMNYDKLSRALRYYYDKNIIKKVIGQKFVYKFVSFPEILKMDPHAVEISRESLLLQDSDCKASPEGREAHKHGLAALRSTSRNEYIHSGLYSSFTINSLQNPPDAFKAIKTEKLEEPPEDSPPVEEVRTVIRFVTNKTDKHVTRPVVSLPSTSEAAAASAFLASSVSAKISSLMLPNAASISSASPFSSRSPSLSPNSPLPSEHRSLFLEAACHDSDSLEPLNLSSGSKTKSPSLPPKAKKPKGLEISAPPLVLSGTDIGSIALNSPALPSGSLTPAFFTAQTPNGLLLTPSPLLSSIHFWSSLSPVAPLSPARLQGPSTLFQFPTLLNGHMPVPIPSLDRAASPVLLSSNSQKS
How it was run: as §1

[5] = biological target: ELF4 (Homo sapiens, UniProt Q99607 1-663)
How it was run: as §1

[6] = biological target: T5, ELF3 (Homo sapiens, UniProt P78545 1-371)
T5 sequence: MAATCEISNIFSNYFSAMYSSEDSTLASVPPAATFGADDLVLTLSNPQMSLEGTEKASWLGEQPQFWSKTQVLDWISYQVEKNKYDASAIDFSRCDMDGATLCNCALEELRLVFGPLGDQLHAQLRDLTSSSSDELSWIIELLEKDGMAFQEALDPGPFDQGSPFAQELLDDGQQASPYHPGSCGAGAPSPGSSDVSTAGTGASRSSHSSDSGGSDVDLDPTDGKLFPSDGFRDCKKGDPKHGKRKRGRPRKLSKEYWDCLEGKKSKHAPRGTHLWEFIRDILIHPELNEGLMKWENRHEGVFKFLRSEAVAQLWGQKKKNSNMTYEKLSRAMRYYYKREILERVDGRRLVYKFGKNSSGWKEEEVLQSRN
How it was run: as §1

[7] = biological target: ETV1 (Homo sapiens, UniProt P50549 1-477)
How it was run: as §1

[8] = biological target: T6, ETV3L (Homo sapiens, UniProt Q6ZN32 1-361)
T6 sequence: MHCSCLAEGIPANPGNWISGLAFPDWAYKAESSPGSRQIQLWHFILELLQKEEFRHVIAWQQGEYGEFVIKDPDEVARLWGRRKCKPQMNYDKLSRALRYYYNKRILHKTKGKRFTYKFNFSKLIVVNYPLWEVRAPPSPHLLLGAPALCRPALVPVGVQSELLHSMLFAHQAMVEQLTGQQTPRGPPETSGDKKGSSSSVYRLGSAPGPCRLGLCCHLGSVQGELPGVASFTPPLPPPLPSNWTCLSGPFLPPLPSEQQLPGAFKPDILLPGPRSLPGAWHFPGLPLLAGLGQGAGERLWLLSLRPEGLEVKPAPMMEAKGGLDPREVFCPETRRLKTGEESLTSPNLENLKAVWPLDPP
How it was run: as §1

[9] = biological target: T7, ETS2 (Homo sapiens, UniProt P15036 1-469)
T7 sequence: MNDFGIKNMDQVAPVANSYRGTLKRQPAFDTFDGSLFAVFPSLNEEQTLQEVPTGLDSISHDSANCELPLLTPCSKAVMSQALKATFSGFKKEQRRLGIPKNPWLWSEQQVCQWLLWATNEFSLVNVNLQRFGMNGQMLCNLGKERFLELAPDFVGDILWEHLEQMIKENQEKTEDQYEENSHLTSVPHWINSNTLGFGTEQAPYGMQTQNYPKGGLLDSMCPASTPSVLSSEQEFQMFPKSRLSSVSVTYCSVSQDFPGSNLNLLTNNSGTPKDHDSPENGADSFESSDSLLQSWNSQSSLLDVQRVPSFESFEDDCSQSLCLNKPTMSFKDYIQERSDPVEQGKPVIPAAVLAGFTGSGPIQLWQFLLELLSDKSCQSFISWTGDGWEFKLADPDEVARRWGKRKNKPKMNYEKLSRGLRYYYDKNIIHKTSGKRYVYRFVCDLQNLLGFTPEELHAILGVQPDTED
How it was run: as §1

[10] = biological target: ETV6 (Homo sapiens, UniProt P41212 1-452)
How it was run: as §1

[11] = biological target: T8, SPIC (Homo sapiens, UniProt Q8N5J4 1-248)
T8 sequence: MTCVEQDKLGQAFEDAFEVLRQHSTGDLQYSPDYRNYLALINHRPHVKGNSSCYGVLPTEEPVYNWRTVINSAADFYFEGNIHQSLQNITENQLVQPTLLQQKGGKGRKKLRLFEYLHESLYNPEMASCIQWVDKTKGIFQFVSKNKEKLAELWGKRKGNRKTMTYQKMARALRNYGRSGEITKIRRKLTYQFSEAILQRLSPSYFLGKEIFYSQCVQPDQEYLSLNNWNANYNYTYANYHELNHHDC
How it was run: as §1

[12] = biological target: T9, ELK4 (Homo sapiens, UniProt P28324-2 1-405)
T9 sequence: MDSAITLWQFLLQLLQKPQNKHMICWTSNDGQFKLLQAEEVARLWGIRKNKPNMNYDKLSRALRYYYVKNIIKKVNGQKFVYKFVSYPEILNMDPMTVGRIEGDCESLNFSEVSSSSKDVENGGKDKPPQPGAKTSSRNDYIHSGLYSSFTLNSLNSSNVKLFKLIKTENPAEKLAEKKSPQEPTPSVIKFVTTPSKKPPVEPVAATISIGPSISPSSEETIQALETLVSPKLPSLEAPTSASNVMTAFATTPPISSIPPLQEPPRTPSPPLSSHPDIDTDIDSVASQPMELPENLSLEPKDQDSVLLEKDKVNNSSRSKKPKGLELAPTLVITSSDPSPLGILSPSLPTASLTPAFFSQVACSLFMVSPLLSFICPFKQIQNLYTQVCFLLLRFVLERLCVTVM
How it was run: as §1

Chain of ELF4 (Q99607 whole entry): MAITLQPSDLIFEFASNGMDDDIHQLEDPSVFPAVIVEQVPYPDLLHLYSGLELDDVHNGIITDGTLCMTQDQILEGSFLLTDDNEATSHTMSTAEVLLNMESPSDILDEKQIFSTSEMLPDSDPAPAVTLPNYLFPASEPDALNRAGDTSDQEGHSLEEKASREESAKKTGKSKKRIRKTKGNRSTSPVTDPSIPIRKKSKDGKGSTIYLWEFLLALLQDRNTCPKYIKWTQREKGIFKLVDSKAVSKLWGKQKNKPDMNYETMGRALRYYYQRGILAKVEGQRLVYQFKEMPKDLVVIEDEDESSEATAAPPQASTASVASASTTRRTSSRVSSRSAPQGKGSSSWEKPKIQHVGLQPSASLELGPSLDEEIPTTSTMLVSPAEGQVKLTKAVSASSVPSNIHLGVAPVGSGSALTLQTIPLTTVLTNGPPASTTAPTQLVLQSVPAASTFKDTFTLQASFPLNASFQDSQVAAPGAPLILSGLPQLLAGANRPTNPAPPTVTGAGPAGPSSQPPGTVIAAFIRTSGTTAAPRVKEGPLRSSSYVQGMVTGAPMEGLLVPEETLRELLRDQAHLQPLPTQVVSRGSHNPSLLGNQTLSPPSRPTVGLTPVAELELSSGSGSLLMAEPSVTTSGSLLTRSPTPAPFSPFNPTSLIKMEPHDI
Chain of ETV1 (P50549 whole entry): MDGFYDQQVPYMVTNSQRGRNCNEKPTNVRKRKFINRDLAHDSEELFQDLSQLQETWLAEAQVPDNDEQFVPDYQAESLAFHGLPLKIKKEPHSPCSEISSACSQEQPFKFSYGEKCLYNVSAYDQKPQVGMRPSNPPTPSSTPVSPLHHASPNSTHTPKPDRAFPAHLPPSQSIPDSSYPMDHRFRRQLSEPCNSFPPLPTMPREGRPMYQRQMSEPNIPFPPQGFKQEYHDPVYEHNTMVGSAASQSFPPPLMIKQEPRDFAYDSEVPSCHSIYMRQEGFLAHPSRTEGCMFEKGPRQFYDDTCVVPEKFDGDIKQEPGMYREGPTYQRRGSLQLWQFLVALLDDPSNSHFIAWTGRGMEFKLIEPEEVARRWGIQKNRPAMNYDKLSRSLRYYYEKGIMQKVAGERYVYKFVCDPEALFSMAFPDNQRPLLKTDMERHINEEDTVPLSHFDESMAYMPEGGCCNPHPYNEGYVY
Chain of ETV6 (P41212 whole entry): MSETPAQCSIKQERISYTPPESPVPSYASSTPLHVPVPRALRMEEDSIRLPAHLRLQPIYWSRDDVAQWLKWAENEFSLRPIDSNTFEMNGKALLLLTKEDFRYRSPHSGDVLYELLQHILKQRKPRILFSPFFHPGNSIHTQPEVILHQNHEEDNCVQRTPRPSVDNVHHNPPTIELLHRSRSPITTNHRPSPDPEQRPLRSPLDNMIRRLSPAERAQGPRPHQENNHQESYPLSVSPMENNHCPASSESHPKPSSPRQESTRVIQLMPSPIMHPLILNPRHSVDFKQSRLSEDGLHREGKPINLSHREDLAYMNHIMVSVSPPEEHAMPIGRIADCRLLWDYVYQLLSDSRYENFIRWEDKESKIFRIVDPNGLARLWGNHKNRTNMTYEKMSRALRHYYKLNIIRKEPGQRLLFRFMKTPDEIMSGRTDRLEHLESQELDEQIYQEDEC

Row | Sequence | binding signal [1] | binding signal [2] | binding signal [3] | binding signal [4] | binding signal [5] | binding signal [6] | binding signal [7] | binding signal [8] | binding signal [9] | binding signal [10] | binding signal [11] | binding signal [12]
1 | GACGAC | 1.01 fold enrichment (6-mer frequency, TF over GST control) | 1.05 fold enrichment (6-mer frequency, TF over GST control) | 1.06 fold enrichment (6-mer frequency, TF over GST control) | 1.03 fold enrichment (6-mer frequency, TF over GST control) | 1.03 fold enrichment (6-mer frequency, TF over GST control) | 1.06 fold enrichment (6-mer frequency, TF over GST control) | 1.02 fold enrichment (6-mer frequency, TF over GST control) | 1.03 fold enrichment (6-mer frequency, TF over GST control) | 1.02 fold enrichment (6-mer frequency, TF over GST control) | 1.08 fold enrichment (6-mer frequency, TF over GST control) | – | –
2 | CTTGAG | 1.08 fold enrichment (6-mer frequency, TF over GST control) | – | – | – | – | – | – | – | – | – | 1.12 fold enrichment (6-mer frequency, TF over GST control) | 1.05 fold enrichment (6-mer frequency, TF over GST control)
